According to PubChem BioAssay (NCATS):
Records with an inconclusive call do not appear. Calls of active or inactive are those of the source. The call rests on the fitted dose curve; in most records, active means well fitted curve in the direction sought with a large enough effect; inconclusive means small, poorly fitted or top-dose-only effect, or another doubt; inactive means no such curve, though single readings can be large; an effect the other way counts as inactive or inconclusive. Residues, ends and D or L forms follow the SMILES beside them. *: point of attachment. Cbz = O=C(OCc1ccccc1)*

Columns and labels:
[1] = molecular target: Alpha-galactosidase A (Homo sapiens) (UniProt P06280); experiment: Counterscreen for Glucocerebrosidase Inhibitors: qHTS Assay for Human alpha-Galactosidase at pH 4.5 (AID 992)
Sequence of Alpha-galactosidase A (Homo sapiens) (P06280 whole entry, looked up): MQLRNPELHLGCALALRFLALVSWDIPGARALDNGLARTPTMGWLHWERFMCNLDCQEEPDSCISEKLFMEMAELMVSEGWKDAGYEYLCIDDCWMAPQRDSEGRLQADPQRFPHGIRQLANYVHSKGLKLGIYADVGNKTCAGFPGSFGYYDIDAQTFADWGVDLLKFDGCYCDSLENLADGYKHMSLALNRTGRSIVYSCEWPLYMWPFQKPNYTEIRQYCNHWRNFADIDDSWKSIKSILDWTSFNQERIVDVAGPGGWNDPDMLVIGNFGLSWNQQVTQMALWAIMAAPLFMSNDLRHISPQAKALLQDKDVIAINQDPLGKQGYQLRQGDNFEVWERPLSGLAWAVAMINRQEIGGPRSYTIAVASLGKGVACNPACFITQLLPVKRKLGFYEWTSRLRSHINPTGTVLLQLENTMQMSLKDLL
Outline: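 Quantitative HTS: compounds tested from 0.7 nM up to 77 uM against 2 nM enzyme with 80 uM 4-MU alpha-D-galactopyranoside. The 20 min room-temperature reaction is stopped with 1M NaOH/1M glycine, pH 10.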

[2] = molecular target: alpha-glucosidase (Oryza sativa, rice) (UniProt Q653V4); experiment: Counterscreen for Glucocerebrosidase Inhibitors: qHTS Assay for Rice alpha-Glucosidase at pH 5.0 (AID 997)
Outline: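 Rice alpha-glucosidase (4 nM final) with 400 uM 4-methylumbelliferyl-alpha-D-glucopyranoside in citrate buffer pH 5.0, 20 min at room temperature, stopped at pH 10; fluorescence 365/440 nm, compounds 0.7 nM–77 uM, AC50 from Hill fits.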

[3] = molecular target: DNA repair nuclease/redox regulator APEX1 (Homo sapiens) (UniProt P27695); experiment: qHTS Validation Assay for Inhibitors of the Human Apurinic/apyrimidinic Endonuclease 1 (APE1) (AID 1705; further: potency means the concentration at half of the fitted maximal effect)
Sequence of DNA repair nuclease/redox regulator APEX1 (Homo sapiens) (P27695 whole entry, looked up): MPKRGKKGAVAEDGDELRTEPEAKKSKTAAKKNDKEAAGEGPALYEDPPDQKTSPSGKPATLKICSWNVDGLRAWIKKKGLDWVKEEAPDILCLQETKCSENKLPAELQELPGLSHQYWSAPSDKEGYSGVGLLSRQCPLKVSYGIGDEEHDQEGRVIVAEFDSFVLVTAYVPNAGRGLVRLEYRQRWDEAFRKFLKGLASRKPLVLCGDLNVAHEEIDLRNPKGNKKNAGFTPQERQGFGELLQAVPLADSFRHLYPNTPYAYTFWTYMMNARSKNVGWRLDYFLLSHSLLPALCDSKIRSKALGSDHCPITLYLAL
Outline: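 Substrate: 50 nM final fluorophore/quencher THF-abasic duplex. Enzyme preincubated with compounds 15 min, RT. Progress derived from fluorescence difference, third minus first kinetic read.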

[4] = molecular target: Endonuclease 4 (Escherichia coli (strain K12)) (UniProt P0A6C1); experiment: Counterscreen for APE1 Inhibitors: qHTS Validation Assay for Inhibitors of Endonuclease IV (AID 1708)
Outline: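 E. coli EndoIV at 2 nM final, preincubated 15 min at room temperature with compound, then 50 nM TAMRA/BHQ-2 THF abasic-site duplex added. Buffer: 50 mM Tris-HCl pH 7.5, 50 mM NaCl, 2 mM MgCl2, 1 mM DTT, 0.01% Tween-20. Kinetic fluorescence increase, third minus first read.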

[5] = Counterscreen for APE1 Inhibitors: Fluorescent Dye Displacement Validation Assay (AID 1707)
Outline: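 Compounds are scored by their ability to displace Thiazole Orange (250 nM) from a 50 nM TAMRA-tagged duplex bearing a tetrahydrofuran abasic site. Buffer is 50 mM Tris-HCl pH7.5, 50mM NaCl, 2 mM MgCl2, 0.01% Tween-20.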

[6] = qHTS for differential inhibitors of proliferation of Plasmodium falciparum line 7G8 (AID 1815);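 further: parasite growth measured after three days of incubation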; further: potency means the concentration at half of the fitted maximal effect
[7] = qHTS for differential inhibitors of proliferation of Plasmodium falciparum line GB4 (AID 1816); conditions: Potency: Plasmodium falciparum GB4 proliferation inhibition;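 further: parasite growth measured after 72 h incubation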; further: potency means the concentration at half of the fitted maximal effect
[8] = qHTS for differential inhibitors of proliferation of Plasmodium falciparum line 3D7 (AID 1876); further: potency means the concentration at half of the fitted maximal effect

Measured: Potency

S=C(S)N1CCCC1
inactive: [1] | [2] | [3] | [4]

O=C(O)Cc1c[nH]c2ccc(O)cc12
inactive: [1] | [2] | [3] | [5] | [6] | [7]

COc1ccc2c(c1)CCC1C2CC[C@@]2(C)C1CC[C@@H]2NCCCCCCN1C(=O)C=CC1=O (stereo partly specified)
inactive: [3] | [5] | [4] | [6] | [7] | [8]

CCCCCCCCCCCCCCSCC(=O)O
inactive: [1] | [2] | [3] | [5] | [4] | [6] | [7] | [8]

Nc1ncnc2c1ncn2C1CCCC1
inactive: [1] | [2] | [3] | [5] | [4] | [6]

NC(=O)c1cc[n+](CC2=C(C(=O)O)N3C(=O)[C@@H](NC(=O)[C@@H](c4ccccc4)S(=O)(=O)[O-])[C@H]3SC2)cc1
active: [3] 14.1 µM
inactive: [5] | [6] | [7] | [8]

CC(C)[C@H](NC(=O)OCc1ccccc1)C(=O)N[C@H](C=O)Cc1ccccc1 (Cbz-Val-Phe-aldehyde)
inactive: [1] | [3] | [4]
active: [6] 7.08 µM | [7] 4.47 µM | [8] 2.82 µM

Nc1nc2ccc(Cl)cc2c2nc(-c3ccco3)nn12
inactive: [1] | [2] | [3] | [5] | [4]

Nc1ncnc2c1c(-c1ccc(Oc3ccccc3)cc1)cn2C1CCCC1
active: [6] 4.47 µM | [7] 2.51 µM | [8] 10 µM
inactive: [1] | [2] | [3] | [5]

O=c1ccc2c(OCCCCc3ccccc3)c3ccoc3cc2o1
active: [7] 11.2 µM
inactive: [1] | [2] | [3]

CC(C)(C)NCC(O)COc1cccc2[nH]c(=O)[nH]c12 (stereo unspecified)
inactive: [3] | [5] | [4] | [6] | [7] | [8]

C=C1C(=O)O[C@@H]2[C@H]3O[C@]3(C)CCC=C(C)CC[C@@H]12
inactive: [3] | [5]
active: [6] 11.2 µM

CCCC(=O)NCCc1c2n(c3ccc(OC)cc13)CCCc1ccccc1-2
inactive: [1] | [3] | [5]
active: [6] 3.55 µM | [7] 11.2 µM
